In PubChem BioAssay (NCI) one finds growth data, which are given here for 21 compounds.

Test systems include DU-145 prostate; K-562 leukemia; MALME-3M melanoma; MDA-MB-231 breast; RXF 393 renal; SF-268 CNS; SF-295 CNS; SF-539 CNS; UACC-257 melanoma; M14 melanoma.
What all share (assay): NCI-60 one-dose screen, 48 h (100 = growth as untreated, 0 = no growth, -100 = all killed)
Details in all cases: 10 µM unless noted

“And” between values parts separate entries of the source, which are not always exact repeats. Equal entries are not always repeated. Compounds without any hit were thinned out: in the full panel of roughly 83,000, 20% have a hit.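 Compound tested at a single concentration for 48 hours in 96-well plates; a percent growth value below 10 was scored as active.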 A number with no mark means an inactive call. The source made the active and inactive calls.

Turning to `CC(C)(C)OC(=O)CC1(O)CCCCC1`, the growth in the assay with DU-145 prostate was 112%; in the assay with K-562 leukemia it was 114%; with MALME-3M melanoma it was 117%; in the assay on MDA-MB-231 breast it was 95.8%; in the assay on RXF 393 renal, 108%; with SF-268 CNS, 104%. The growth in the assay with SF-295 CNS was 100%; in the assay on SF-539 CNS it was 108%; with UACC-257 melanoma it was 109%; with M14 melanoma, 108%.

On to `COc1ccc(CCn2cnn3c(=O)c4ccccc4nc3c2=O)cc1OC`, for which the growth in the assay with DU-145 prostate was 98.2% and 117%; with K-562 leukemia it was 99.9% and 102%; in the assay on MALME-3M melanoma, 114%; in the assay on MDA-MB-231 breast, 110% and 101%; in the assay with RXF 393 renal, 103% and 115%; in the assay on SF-268 CNS it was 93.8% and 108%. The growth was 111% in the assay on SF-295 CNS; 101% and 97.4% in the assay on SF-539 CNS; 101% and 112% with UACC-257 melanoma; 94% and 106% with M14 melanoma.

For `c1ccc2c[n+](Cc3ccc4ccccc4n3)ccc2c1`, the growth in the assay on DU-145 prostate was 99.8%; in the assay on K-562 leukemia it was 63.8%; with MALME-3M melanoma, 75.7%; in the assay with MDA-MB-231 breast, 89.4%; with RXF 393 renal, 91%; with SF-268 CNS it was 85.7%. Moreover, the growth is 91.4% in the assay on SF-295 CNS, 82.5% in the assay with SF-539 CNS, 56% in the assay with UACC-257 melanoma and 72.3% in the assay on M14 melanoma.

Consider `CCN(CC)CCNC(=O)c1ccc(NCN2C(=O)NC(c3ccccc3)(c3ccccc3)C2=O)cc1`, for which the growth is 108% and 122% in the assay on DU-145 prostate; 110% and 108% in the assay with K-562 leukemia; 96.1% in the assay on MALME-3M melanoma; 114% and 103% with MDA-MB-231 breast; 106% and 118% in the assay with RXF 393 renal; 102% and 101% in the assay on SF-268 CNS. The growth in the assay on SF-295 CNS is 94.1%; in the assay with SF-539 CNS, 104%; in the assay on UACC-257 melanoma, 100% and 106%; in the assay on M14 melanoma, 105% and 96.3%.

In the case of `CN(C)CC(CN(C)C)C(O)c1ccccc1` (stereo not given), the growth in the assay on DU-145 prostate was 110%; in the assay with K-562 leukemia, 94.5%; in the assay on MALME-3M melanoma it was 105%; in the assay on MDA-MB-231 breast it was 114%; with RXF 393 renal, 110%; in the assay on SF-268 CNS, 99%. For the same compound, the growth was 96.9% with SF-295 CNS, 90.7% with SF-539 CNS, 102% with UACC-257 melanoma and 96.4% in the assay on M14 melanoma.

With `Cc1cc(O)c(C(C)C)cc1N=O`, the growth in the assay with DU-145 prostate was 108% and 104%; with K-562 leukemia, 99.6%; with MALME-3M melanoma, 113% and 108%; in the assay with MDA-MB-231 breast, 83.3% and 100%; in the assay on RXF 393 renal it was 112% and 113%; with SF-268 CNS it was 99.7% and 96.1%. Also, the growth with SF-295 CNS is 98.8% and 121%; in the assay on SF-539 CNS, 98.7% and 101%; in the assay with UACC-257 melanoma, 103% and 97.1%; with M14 melanoma it was 104%.

As to `Cc1cccc(Cl)c1N`, the growth in the assay with DU-145 prostate was 109%; with K-562 leukemia, 107%; in the assay with MALME-3M melanoma, 111%; in the assay on MDA-MB-231 breast, 114%; in the assay on RXF 393 renal, 126%; with SF-268 CNS, 105%. Also, the growth is 102% in the assay on SF-295 CNS, 111% in the assay with SF-539 CNS, 95.5% in the assay with UACC-257 melanoma and 105% in the assay with M14 melanoma.

As for `O=C(O)Cc1cc(=O)[nH]n(-c2ccccc2)c1=O`, the growth was 115% with DU-145 prostate; 100% in the assay on K-562 leukemia; 113% in the assay on MALME-3M melanoma; 101% in the assay on MDA-MB-231 breast; 109% with RXF 393 renal; 96.8% in the assay on SF-268 CNS. The growth in the assay with SF-295 CNS was 97.4%; with SF-539 CNS, 99.1%; in the assay with UACC-257 melanoma, 98.2%; with M14 melanoma, 106%.

Consider `COc1ccc(CCN=Cc2ccc(Cl)cc2)cc1OC`, for which the growth was 106% in the assay with DU-145 prostate; 122% in the assay with K-562 leukemia; 135% in the assay on MALME-3M melanoma; 109% with MDA-MB-231 breast; 177% in the assay with RXF 393 renal; 99.5% with SF-268 CNS. The growth in the assay with SF-295 CNS is 121%; in the assay on SF-539 CNS it was 111%; in the assay on UACC-257 melanoma it was 109%; in the assay with M14 melanoma it was 111%.

Turning to `COC1C(OC(N)=O)C(O)C(Oc2ccc3c(O)c(NC(=O)c4ccc(O)c(CC=C(C)C)c4)c(=O)oc3c2C)OC1(C)C` (stereo not given), the growth with DU-145 prostate is 106% and 105%; with K-562 leukemia, 79.4% and 116%; in the assay with MALME-3M melanoma, 121% and 101%; with MDA-MB-231 breast, 108% and 88.2%; in the assay on RXF 393 renal, 104% and 98.2%; in the assay on SF-268 CNS, 104% and 97.1%. Moreover, the growth is 92.7% and 94.9% in the assay with SF-295 CNS; 98% and 97.1% in the assay with SF-539 CNS; 104% and 101% with UACC-257 melanoma; 102% and 99.2% with M14 melanoma.

Regarding `Cc1c(Cl)c(C)c(Cc2c(C)c(Cl)c(C)c(Cl)c2O)c(O)c1Cl`, the growth in the assay with DU-145 prostate is 30.2%; with K-562 leukemia it was 20.1%; in the assay on MALME-3M melanoma, -3.69% (active); in the assay with MDA-MB-231 breast, 2.41% (active); in the assay on RXF 393 renal, 4.04% (active); in the assay with SF-268 CNS, 19.6%. Besides, the growth in the assay on SF-295 CNS was 0.164% (active); with SF-539 CNS, 15.7%; in the assay on UACC-257 melanoma, -0.631% (active); in the assay on M14 melanoma, 22.6%.

On to `O=C(O)/C=C/C=C/c1ccccc1`, for which the growth in the assay on DU-145 prostate is 106% and 109%; in the assay on K-562 leukemia it was 114% and 110%; with MALME-3M melanoma it was 103% and 114%; in the assay on MDA-MB-231 breast, 101% and 106%; with RXF 393 renal, 113% and 120%; in the assay with SF-268 CNS, 101%. The growth is 105% and 101% in the assay with SF-295 CNS; 96.7% and 98.6% in the assay on SF-539 CNS; 102% and 93.2% in the assay with UACC-257 melanoma; 101% in the assay with M14 melanoma.

For the compound `CCOC(=O)NC(N)=O`, the growth was 111% and 119% in the assay on DU-145 prostate; 90.7% and 110% with K-562 leukemia; 93.3% in the assay on MALME-3M melanoma; 118% and 102% with MDA-MB-231 breast; 114% in the assay with RXF 393 renal; 106% and 119% in the assay on SF-268 CNS. For the same compound, the growth with SF-295 CNS is 99.9% and 93.2%; with SF-539 CNS, 95.6% and 99.2%; in the assay with UACC-257 melanoma, 94% and 97.1%; in the assay on M14 melanoma, 101%.

Consider `Cc1onc(-c2c(F)cccc2Cl)c1-c1ncc(-c2ccc(Cl)cc2)o1`, for which the growth is 97.2% and 50.2% with DU-145 prostate; 27.9% and 21.5% with K-562 leukemia; 60.2% and 46.6% in the assay with MALME-3M melanoma; 54.1% and 46.3% in the assay on MDA-MB-231 breast; 89.9% and 52.7% with RXF 393 renal; 66.2% and 49.8% in the assay with SF-268 CNS. Moreover, the growth in the assay with SF-295 CNS is 43.8% and 42.2%; in the assay with SF-539 CNS, 68% and 36.5%; with UACC-257 melanoma, 22.5%; in the assay with M14 melanoma, 54.8% and 46.6%.

On to `CN(C)C(=S)N(C)C`, for which the growth in the assay with DU-145 prostate was 110%; with K-562 leukemia it was 106%; with MALME-3M melanoma, 165%; in the assay with MDA-MB-231 breast, 111%; in the assay with RXF 393 renal, 114%; with SF-268 CNS, 103%. Further, the growth with SF-295 CNS was 112%; in the assay with SF-539 CNS it was 99.2%; in the assay on UACC-257 melanoma, 107%; in the assay on M14 melanoma it was 101%.

On to `CCOC(=O)c1ccncc1`, for which the growth in the assay with DU-145 prostate was 104%; with K-562 leukemia it was 99.3%; with MALME-3M melanoma, 113%; with MDA-MB-231 breast, 110%; with RXF 393 renal, 107%; with SF-268 CNS it was 101%. Also, the growth was 96.2% in the assay on SF-295 CNS, 108% in the assay with SF-539 CNS, 116% in the assay on UACC-257 melanoma and 102% in the assay on M14 melanoma.

In the case of `C/C=C/C(=O)OCCCCCCCCCCCC`, the growth in the assay with DU-145 prostate is 118%; with K-562 leukemia, 93.3%; in the assay on MALME-3M melanoma, 111%; in the assay on MDA-MB-231 breast, 93.2%; with RXF 393 renal, 110%; in the assay on SF-268 CNS, 106%. Also, the growth is 105% in the assay with SF-295 CNS, 109% with SF-539 CNS, 94.4% in the assay on UACC-257 melanoma and 98.7% in the assay on M14 melanoma.

Consider `N#CC1c2ccccc2C=CN1C(=O)c1ccccc1` (stereo not given), for which the growth in the assay on DU-145 prostate is 108% and 94.1%; in the assay on K-562 leukemia, 99.6% and 112%; in the assay on MALME-3M melanoma it was 94.8% and 108%; in the assay on MDA-MB-231 breast, 96% and 94.1%; with RXF 393 renal, 136% and 118%; in the assay on SF-268 CNS, 111% and 84.8%. The growth is 101% and 93.3% in the assay on SF-295 CNS; 112% and 86.6% with SF-539 CNS; 103% and 113% with UACC-257 melanoma; 99.9% and 98.7% in the assay with M14 melanoma.

Take `CC(=O)c1cccc(OC(=O)c2ccccc2)c1`: the growth in the assay on DU-145 prostate was 114%; in the assay with K-562 leukemia, 92%; with MALME-3M melanoma, 110%; with MDA-MB-231 breast, 102%; in the assay on RXF 393 renal, 117%; with SF-268 CNS, 106%. For the same compound, the growth with SF-295 CNS is 124%; in the assay on SF-539 CNS it was 109%; in the assay on UACC-257 melanoma it was 101%; with M14 melanoma, 93.1%.

Regarding `COC(=O)c1ccccc1Cl`, the growth is 106% with DU-145 prostate; 8.26% (active) in the assay with K-562 leukemia; 95% with MALME-3M melanoma; 111% in the assay on MDA-MB-231 breast; 121% in the assay on RXF 393 renal; 98.9% with SF-268 CNS. Further, the growth was 92.1% in the assay with SF-295 CNS, 93.5% in the assay with SF-539 CNS, 102% in the assay on UACC-257 melanoma and 102% in the assay on M14 melanoma.

Take `Nc1nc(N)c2cc(S(=O)(=O)c3ccccc3)ccc2n1`: the growth with DU-145 prostate was 30.3% and 40.9%; in the assay on K-562 leukemia, 16.7% and 26.1%; in the assay with MALME-3M melanoma, 58.1% and 29%; in the assay on MDA-MB-231 breast, 48.9% and 51.8%; in the assay on RXF 393 renal, 62% and 85.6%; with SF-268 CNS, 40.1% and 38%. For the same compound, the growth with SF-295 CNS is 18.9%; with SF-539 CNS, 30.5% and 21.8%; in the assay with UACC-257 melanoma it was 39% and 59.2%; in the assay on M14 melanoma, 35.2% and 31.9%.
